Source: PubChem BioAssay
Sampled rows, rich in hits. Any-hit rate of the full collection: about 4.7%.
tim23-1 inh: growth inhibitors of tim23-1 mutant yeast; 330,000 tested, 1.3% active; inhibition, % at 20 µM; S. cerevisiae tim23-1 growth, BacTiter-Glo luminescence, 24 h;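 active means growth inhibition of the mutant yeast at or above 50%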;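 further: temperature-sensitive mutant grown at 25 °C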
TIM10 inh: TIM10 yeast growth inhibition. 330,000 tested, 1.4% active. inhibition, % at 10 µM. S. cerevisiae TIM10 strain growth, BacTiter-Glo luminescence, 24 h;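 active means inhibition of 40% or more at the single tested concentration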;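 further: wild-type TIM10 isogenic control strain grown at permissive 25 °C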
SKKanGAS inh: SKKanGAS growth inhibition; S. pyogenes SKKanGAS, kanamycin growth, BacTiter-Glo, 6 h; inhibition, % at 7.5 µM; 300,000 tested, 1.3% active; AID 1662;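 active means mean replicate score, as percent of positive control median, at least 50; inconclusive means mean below 50 but one replicate at or above 50; inactive means mean and every replicate below 50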;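 further: strain carries kanamycin resistance gene driven by streptokinase promoter and grows in 40 µg/ml kanamycin; loss of luminescence reflects streptokinase promoter inhibition or plain growth inhibition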
PfHsp90 set2: growth inhibition of yeast expressing Plasmodium Hsp90. S. cerevisiae expressing PfHsp90, BacTiter-Glo ATP, 48 h; yeast lacking PDR1 and PDR3 efflux regulators. AID 504621. 310,000 tested, 0.32% active. inhibition, % at 9.4 µM;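 active means every replicate shows inhibition above about 80%, whatever the replicate mean, limit read from the data; inconclusive means mean inhibition reaches the set limit but some replicate falls short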
Calb FLC: affects C. albicans growth with fluconazole; C. albicans CaCi-2 (fluconazole-resistant clinical isolate) + fluconazole, Alamar Blue growth, 48 h; 300,000 tested, 0.57% active; growth inhibition, % (concentration not given with the values);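 active means growth inhibition above about 58% in most replicates, limit read from the data, passing the limit was not always enough; inconclusive means exactly half the replicates above a set limit; inactive means most replicates below a set limit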;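 further: all wells also contain fluconazole at 8 µg/ml as a sub-toxic cotreatment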
tim10-1 inh: inhibits growth of tim10-1 mutant yeast; S. cerevisiae tim10-1 ts strain growth, BacTiter-Glo, 24 h; inhibition, % at 20 µM; 330,000 tested, 2.2% active; AID 463190;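 active means inhibition of at least 40%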;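 further: mutant grown at 25 °C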
tim10-1 conf: tim10-1 yeast growth inhibition, confirmed; inhibition, % at 20 µM; shares compounds with tim10-1 inh; 7,400 tested, 56% active; AID 463213; S. cerevisiae tim10-1 ts strain growth, BacTiter-Glo, 24 h;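 active means inhibition of yeast growth at or above a set limit in either of two repeat tests at 20 µM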;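 further: tim10-1 mutant grown at permissive 25 °C to find synthetic lethal compounds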
Numbers stand for hits; i = inactive; ? = inconclusive; nt = no result shown.

SMILES	tim23-1 inh	TIM10 inh	SKKanGAS inh	PfHsp90 set2	Calb FLC	tim10-1 inh	tim10-1 conf
CSc1ccc(/C=C/C(=O)c2c(O)cc(C)oc2=O)cc1	i	i	i	i	i	47	38
CSc1ccc(/C=N/NC(=O)CNc2ccc3ccccc3c2)cc1	i	i	i	i	i	46	43
Cc1nn(-c2ccccc2)c2c1c(C)c(CCC(=O)N1CCOCC1)c(=O)n2C	i	i	i	i	i	41	i
CO[C@H]1/C=C/O[C@@]2(C)Oc3c(C)c(O)c4c(O)c(c(C=NN5CCN(C)CC5)c(O)c4c3C2=O)NC(=O)/C(C)=C\C=C\[C@H](C)[C@H](O)[C@@H](C)[C@@H](O)[C@@H](C)[C@H](OC(C)=O)[C@@H]1C	i	i	nt	i	nt	i	nt
Cc1ccccc1NC(=O)/C=C/c1cccs1	i	i	i	i	i	i	nt
CC(C)Cn1c(=O)c2c(nc3n2CC(C)CN3Cc2ccccc2)n(C)c1=O (stereo not given)	i	i	i	i	i	40	i
COc1cc(OC)cc(C(=O)N[C@H](C(=O)Nc2cc(F)ccc2C)C(C)C)c1	i	i	i	i	i	i	nt
Cc1ccc(CN2CCSc3ccc(C(=O)NCC4CCCO4)cc32)cc1 (stereo not given)	i	i	i	i	i	41	i
CCOC(=O)CC(=O)CSc1nc2cc(C)ccc2cc1C	i	i	i	i	i	44	i
NC(=O)C1CCCN(C(=O)c2cccc(NC(=O)c3cccs3)c2)C1 (stereo not given)	i	i	nt	nt	nt	i	nt
CCOC(=O)Cc1csc(SCC(=O)NC2CCCC2)n1	i	i	nt	i	nt	i	nt
O=C(CSc1ccccc1C(=O)NCc1ccccc1)NC12CC3CC(CC(C3)C1)C2	i	i	i	i	i	40	32
Cc1cccc2c1N(CCCOc1ccc(C(C)(C)C)cc1)C(=O)C2=O	i	i	i	i	i	40.3	i
CN(C(=O)c1cccc(NC(=O)Cc2ccc(NC(=O)C3CCN(C(=O)C4CC4)CC3)cc2)c1)C1CCCC1	nt	nt	nt	i	nt	nt	nt
O=C(Cn1c(=O)c2cccn2c2cccnc21)N1CCN(c2ccc(Cl)cc2)CC1	i	i	i	i	i	43	i
N=C(N)c1ccc(Cl)cc1	i	i	i	i	i	i	nt
Cc1cc(OCCn2ccnc2)cc(C)c1Cl	i	i	i	i	i	i	nt
CC(=O)Nc1ccc(S(=O)(=O)N2CCC(N3CCCCCC3)CC2)cc1	i	i	i	i	i	i	nt
COc1ccc(S(=O)(=O)N2CN(Cc3ccco3)c3nc4ccccc4nc32)cc1	i	i	i	i	i	47	i
CCC1CSC(Nc2ccc(C(=O)/C=C/c3ccc(Oc4ccccc4)cc3)cc2)=N1 (stereo not given)	i	i	i	i	i	i	nt
FC(F)(F)c1ccncc1-c1nnnn1-c1ccc(Cl)cc1	i	i	i	i	i	i	nt
CCCc1c(C)nc(N2CCN(c3ccccc3F)CC2)[nH]c1=O	i	i	i	i	i	i	nt
Cc1oc(-c2ccc(Cl)cc2)nc1CS(=O)CC(=O)NC1CCCCCC1 (stereo not given)	i	i	i	i	i	i	nt
CSc1ccccc1C(=O)NC1CCCN(c2ccc(C(F)(F)F)cn2)C1 (stereo not given)	i	i	i	i	i	43	i
O=C(Nc1cccc(C(F)(F)F)c1)C1CCCN(c2ncccn2)C1 (stereo not given)	i	i	i	nt	i	42	36
SMILES	tim23-1 inh	TIM10 inh	SKKanGAS inh	PfHsp90 set2	Calb FLC	tim10-1 inh	tim10-1 conf
Cc1cccc(-n2c(Cc3cc(=O)[nH]c(=O)[nH]3)nnc2SCC(=O)N2CCc3ccccc32)c1	i	i	i	i	i	i	nt
O=S(=O)(c1cccc(F)c1)N1CCN(c2nc(-c3cccnc3)nc3ccccc23)CC1	i	i	nt	i	nt	i	nt
CCN(C(=O)CSc1ncccn1)c1c(N)n(Cc2ccccc2)c(=O)[nH]c1=O	i	i	nt	nt	nt	i	nt
Cc1c(C(=O)NC2CCCc3ccccc32)oc2ccccc12 (stereo not given)	i	i	i	i	i	44.6	38.4
Cc1ccc(-c2cc(-c3ccccc3)c(C#N)c(N)n2)o1	i	i	i	i	i	50.0	i
CC(C)c1nnc(NC(=O)CCS(=O)(=O)c2nc(-c3cccs3)cc(C(F)(F)F)n2)s1	i	i	i	nt	i	61	45
COc1ccc(C(=O)Nc2ccc(Cl)c(Cl)c2)c(OC)n1	i	i	i	i	i	i	nt
